In PubChem BioAssay AID1863 (Southern Research Specialized Biocontainment Screening …, 2009) one finds inhibition data, which are given here for 96 compounds.

Several values for one entry are separate records, joined by “and”; a condition that tells them apart may be missing. Identical values can stand only once. Hit rate of the full screen: of about 300,000 compounds, about 480 (0.16%) were called active. Not all results are given here. Entries with a potency or affinity are not part of this list. Unmarked numbers belong to inactive results.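 Rule for the calls: active = inhibition over 29.93%, a cutoff 3 SD above the screen mean, later confirmed by dose response; inconclusive = inhibition over 29.93% but no dose response follow-up; inactive = inhibition at most 29.93% or unconfirmed.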

This experiment can be described thus: inhibitors of PhoP regulon expression, primary screen, Salmonella Typhimurium, GFP reporter (AID 1863).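 Note: 0% = low Mg2+ inducing control and 100% = high Mg2+ repressing control.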 As to conditions: S. Typhimurium PhoP-regulated promoter GFP reporter, 4 h; at 50 µM; stronger effect = higher value.
As to `O=C1CC(c2ccccc2Cl)Cc2c1cnn2-c1nc2ccccc2s1` (stereo unspecified), the inhibition (in general, the relative decrease from the control value, in per cent) was -5.22%.

For the compound `Cc1nn(C)c(C)c1CN(C)C(=O)CCCC(=O)O`, the inhibition is -3.44%.

As to `CCOc1ccccc1-c1ccc(C(=O)NCc2ccccc2)o1`, the inhibition is -2.75%.

As to `Cc1c(Cl)cccc1NC(=O)CNC(=O)c1ccc(F)cc1`, the inhibition is -6.63%.

On to `O=C1C(=O)N(CCO)C(c2cccc(F)c2)/C1=C(\O)c1ccc(Cl)cc1` (stereo unspecified), for which the inhibition was 0.663%.

Turning to `O=C(COC(=O)CCCN1C(=O)c2cccc3cccc(c23)C1=O)Nc1cccc(Br)c1`, the inhibition is 5.32%.

On to `Cc1ccc(C2=NN(CC(=O)NCc3ccccn3)C(=O)CC2)cc1`, for which the inhibition was 15.1%.

On to `O=C(Nc1cccc(Cl)c1)NC1CCS(=O)(=O)C1` (stereo unspecified), for which the inhibition was 0.08%.

Regarding `CCCCCC[N+](C)(C)CC/C=C1/c2ccccc2Sc2ccc(Cl)cc21`, the inhibition was -5.82%.

`CCCCCCCCCCC[N+](C)(C)CC/C=C1/c2ccccc2Sc2ccc(Cl)cc21`: the inhibition was 0.18%.

Turning to `O=C(O)c1ccccc1SSc1ccccc1C(=O)O`, the inhibition is -0.72%.

Regarding `CCC(Sc1ccccc1C(=O)O)C(=O)O` (stereo unspecified), the inhibition was -0.12%.

For `CCNC1=C(Cl)C(=O)c2ccccc2C1=O`, the inhibition is 22.7%.

For `O=C1C(Cl)=C(Nc2ccccc2)C(=O)c2ccccc21`, the inhibition is 4.63%.

As for `O=C(CCCN1C(=O)c2ccccc2C1=O)Nc1ccccn1`, the inhibition was -1.86%.

As for `CCC1(c2ccccc2)NC(=O)N(CC(=O)Nc2cc(S(=O)(=O)N3CCOCC3)ccc2OC(C)C)C1=O` (stereo unspecified), the inhibition was -0.1%.

For the compound `COc1ccc(C(=O)CCC(=O)NCCc2c[nH]c3ccccc23)cc1`, the inhibition was 8.52%.

Regarding `Cc1cccc(NS(=O)(=O)c2cccs2)c1`, the inhibition is 16.6%.

Consider `Cc1nc([N+](=O)[O-])c(Br)n1CC(=O)c1ccc(Br)cc1`, for which the inhibition is 8.26%.

Turning to `Cc1nc([N+](=O)[O-])c(Br)n1CC(=O)c1ccc(F)cc1`, the inhibition was 7.24%.

Regarding `O=[N+]([O-])c1c(Nc2ccc(O)cc2)cc(Cl)c2nonc12`, the inhibition was 20%.

For the compound `Nc1cc(Nc2ccccc2)c2nonc2c1[N+](=O)[O-]`, the inhibition was -3.49%.

Regarding `Nc1cc(N2CCCCCC2)c2nonc2c1[N+](=O)[O-]`, the inhibition was -3.85%.

Regarding `O=[N+]([O-])c1c(Nc2ccccc2O)cc(Cl)c2nonc12`, the inhibition is 16.1%.

Regarding `Cc1c(NC(=O)c2ccc(S(=O)(=O)N3CCOCC3)cc2)c(=O)n(-c2ccccc2)n1C`, the inhibition was -7.51%.

`OCCC1CN(Cc2cccn2-c2ccccn2)CCN1C1CCCC1` (stereo unspecified): the inhibition is -4.15%.

For `COc1ccccc1C(c1nnnn1C1CCCC1)N1CCN2CCCC2C1` (stereo unspecified), the inhibition was 2.8%.

For `CCC1(C)Cc2c(sc3nc(SCC(=O)c4ccccc4)[nH]c(=O)c23)CO1` (stereo unspecified), the inhibition was -14.9%.

As to `Nc1nonc1-n1nnc(C(=O)N/N=C/c2c(Cl)cccc2Cl)c1CSC1=NCCS1`, the inhibition was 6.32%.

For the compound `Nc1nonc1C(=O)N/N=C/c1cc2c(cc1Br)OCO2`, the inhibition was 3.06%.

Consider `Nc1nonc1C(=O)N/N=C/c1ccc(Br)o1`, for which the inhibition is -2.96%.

With `Nc1nonc1-n1nnc(C(=O)N/N=C/c2ccc(Br)cc2)c1CSC1=NCCS1`, the inhibition is 44.3%.

As to `O=C(NCc1ccco1)C1CCCN(S(=O)(=O)c2ccc(Cl)cc2)C1` (stereo unspecified), the inhibition is 0.1%.

Consider `COc1ccc(-c2cccc(NC(=O)COc3ccc(Cl)cc3)c2)nn1`, for which the inhibition was -8.03%.

Consider `CCCCCCCC[n+]1cccc(C(=O)N(CC)CC)c1`, for which the inhibition was 7.46%.

On to `CCCCCCCCCC[n+]1cccc(C(=O)N(CC)CC)c1`, for which the inhibition was 11%.

With `CCC(=O)NC(=S)Nc1ccc(N2CCN(C(=O)c3ccc(Cl)cc3)CC2)cc1`, the inhibition is 2.66%.

Take `CC(=O)/C=C1\SC(CC(=O)O)C(=O)N1c1ccccc1` (stereo unspecified): the inhibition is -3.51%.

Regarding `COc1ccc2nc(SCC(N)=O)cc(C)c2c1`, the inhibition is -2.01%.

As to `CC1CCN(CC(O)CN2c3ccccc3Sc3ccccc32)CC1` (stereo unspecified), the inhibition is 11.3%.

Regarding `CN1CCCC(CN2c3ccccc3Sc3ccccc32)C1` (stereo unspecified), the inhibition was 5.69%.

Turning to `O=C(O)c1cccc(N/N=C/c2cc(Br)cc(Br)c2O)c1`, the inhibition was -5.01%.

On to `Cc1c(N=Cc2cc(Br)cc(Br)c2O)cccc1C(=O)O`, for which the inhibition is 20.2%.

With `N#CCCn1nc(-c2ccccc2)c2ccccc2c1=O`, the inhibition is 0.37%.

Consider `Cc1ccc(N2C(=O)Nc3ccccc3C2(O)C(=O)N2CCN(c3ccccn3)CC2)cc1C` (stereo unspecified), for which the inhibition is 1.22%.

For `O=C(CS(=O)(=O)c1ccccc1)NC1CCCCC1`, the inhibition was -0.8%.

In the case of `CC(CC(=O)Nc1ccccc1)NCCCN1CCCC1=O` (stereo unspecified), the inhibition is -13.5%.

Regarding `COc1ccc(C(=O)Nc2ccccc2C(=O)N2CCCCC2C)cc1` (stereo unspecified), the inhibition was -7.49%.

With `Cc1ccc(S(=O)(=O)N2CC(=NN=C(N)N)C2)cc1`, the inhibition is 6.04%.

Consider `NC(N)=NN=C1CCC(c2ccccc2)CC1` (stereo unspecified), for which the inhibition is -4.95%.

Consider `COc1ccc(/C=N/NC(=O)c2ccc(COc3ccccc3Cl)o2)cc1`, for which the inhibition was 2.77%.

Take `CC(=O)Nc1ccc(Nc2nnc(-c3ccc(C)c(S(N)(=O)=O)c3)c3ccccc23)cc1`: the inhibition was -2.89%.

On to `CC1=C(C)C(=O)C(N2CCOCC2)=CC1=O`, for which the inhibition was -8.01%.

On to `CC(C)(C)C1=CC(=O)C(N2CCOCC2)=CC1=O`, for which the inhibition was -2.73%.

Take `CC(NC(=O)COc1ccc(Oc2ccccc2)cc1)C(=O)O` (stereo unspecified): the inhibition was -6.64%.

On to `CC(=O)c1cccc(NC(=O)Nc2ccccc2)c1`, for which the inhibition was 4.67%.

Turning to `CCOC(=O)N1CCN(S(=O)(=O)c2cccc3cccnc23)CC1`, the inhibition was -11%.

For the compound `Oc1c(C(c2ccc(Cl)cc2)N2CCCC2)cc(Cl)c2cccnc12` (stereo unspecified), the inhibition was 4.49%.

Consider `COc1ccc(C(NC(C)=O)c2cc(Cl)c3cccnc3c2O)cc1OC` (stereo unspecified), for which the inhibition is 3%.

Take `CN1CCN(C(c2cccnc2)c2ccc3cccnc3c2O)CC1` (stereo unspecified): the inhibition was -7.68%.

Take `O=C(NC(c1ccc(Cl)cc1)c1cc(Cl)c2cccnc2c1O)c1cccnc1` (stereo unspecified): the inhibition is 6.03%.

As for `CN1CCN(C(c2ccc(C(F)(F)F)cc2)c2ccc3cccnc3c2O)CC1` (stereo unspecified), the inhibition was 0.72%.

As to `OCCN1CCN(C(c2cccs2)c2ccc3cccnc3c2O)CC1` (stereo unspecified), the inhibition was -47.6%.

On to `CCC(=O)NC(c1ccc(OC)cc1)c1cc(Cl)c2cccnc2c1O` (stereo unspecified), for which the inhibition was 2.08%.

On to `CCC(c1nnnn1C(C)(C)CC)N(CCCN1CCOCC1)Cc1cc2cccc(C)c2[nH]c1=O` (stereo unspecified), for which the inhibition was 1.45%.

Regarding `CCn1nc(C)c(/C=N/NC(=O)Cn2nc(C)cc2C)c1C`, the inhibition was -4.2%.

For the compound `CCCCNC(=O)c1cc(-c2ccc(OC)c(OC)c2)on1`, the inhibition was 3.01%.

In the case of `Cc1c(C#N)c(N)nc2c3c(sc12)NC(=O)CC3c1ccccc1` (stereo unspecified), the inhibition is -5.65%.

For the compound `COc1cccc(NC(=O)c2cc([N+](=O)[O-])ccc2NCc2cccnc2)c1`, the inhibition was -4.37%.

As to `CCOC(=O)c1cn(CC(=O)Nc2cccc(F)c2)nn1`, the inhibition is -11.4%.

`O=C(Cn1c(C(=O)O)cc2ccccc21)c1ccccc1`: the inhibition was -2.79%.

On to `Cc1ccc(N2C(=O)N(CC(=O)N3CCOCC3)C(=O)C2C)cc1` (stereo unspecified), for which the inhibition was 2.04%.

`COC(C(=O)Nc1ccnn1C1CCN(C(=O)c2ccc(C)cc2)CC1)c1ccccc1` (stereo unspecified): the inhibition was 5.45%.

On to `O=S1(=O)CCOC[C@H](CC2CCCCC2)N1Cc1cccc(C(F)(F)F)c1`, for which the inhibition was 9.84%.

`Oc1c(C(c2ccccn2)N2CCC(Cc3ccccc3)CC2)cc(Cl)c2cccnc12` (stereo unspecified): the inhibition is -3.77%.

Turning to `O=C(NC(c1ccccc1)c1cc(Cl)c2cccnc2c1O)c1cccnc1` (stereo unspecified), the inhibition was -10.8%.

Turning to `COc1ccc(C(NC(C)=O)c2cc(Cl)c3cccnc3c2O)cc1` (stereo unspecified), the inhibition was 5.56%.

As for `CC(=O)NC(c1ccccc1)c1cc(Cl)c2cccnc2c1O` (stereo unspecified), the inhibition was 18.9%.

For the compound `CCC(=O)NC(c1cccs1)c1cc(Cl)c2cccnc2c1O` (stereo unspecified), the inhibition was 14.8%.

For `CC(=O)NC(c1ccc(C)cc1)c1cc(Cl)c2cccnc2c1O` (stereo unspecified), the inhibition is -1.88%.

Regarding `CCOc1ccc(C(Nc2cccnc2)c2cc(Cl)c3cccnc3c2O)cc1` (stereo unspecified), the inhibition is 3.11%.

Regarding `CCCc1cc(=O)[nH]c(SCC(=O)Nc2ccc(Br)cc2)n1`, the inhibition is -7.86%.

Regarding `CC1CCN(S(=O)(=O)c2ccc3c(c2)c(=O)c(C(=O)NCc2ccccc2Cl)cn3C)CC1`, the inhibition was 5.92%.

As for `O=C(/C=C/c1ccc(O)c(O)c1)c1ccccc1O`, the inhibition is -12%.

Turning to `Cc1ccc(/C=C/C(=O)c2ccccc(=O)c2O)c(C)c1`, the inhibition is 7.66%.

Take `O=C(/C=C/c1ccccc1Cl)c1ccc[nH]1`: the inhibition is 11.1%.

For `Cc1ccc2occ(/C=C/C(=O)c3ccccc3O)c(=O)c2c1`, the inhibition was 1.62%.

For the compound `Cc1cccc(/C=C/C(=O)c2cc(Br)ccc(=O)c2O)c1`, the inhibition is 23.4%.

On to `O=C(/C=C/c1ccccc1Cl)c1ccc(O)cc1`, for which the inhibition is 2.4%.

As for `C=CCNC(=O)CSc1nnc(-c2ccccn2)n1Cc1ccccc1`, the inhibition is 7.3%.

As for `CCOC(=O)c1ccc(NC(=O)c2ccccc2N(C)S(=O)(=O)c2ccccc2)cc1`, the inhibition is 1.33%.

As for `Cc1ncc(CSCC(=O)Nc2cc(C(F)(F)F)ccc2Cl)c(CO)c1O`, the inhibition was 3.52%.

Turning to `C=C1CCC(OC(C)=O)C2(C)CCC3C(C)C(=O)OC3C12O` (stereo unspecified), the inhibition was 5.69%.

Take `COc1ccc(CN(CCN(C)C)c2ccccn2)cc1`: the inhibition was 5.26% and 0.005%.

As to `CC[N+](C)(C)CCN(Cc1ccc(Cl)cc1)c1ccccn1`, the inhibition is 1.17%.

Regarding `Cc1cccc(CCNC(=O)CN(C)S(=O)(=O)c2ccc3c(c2)c(=O)n(C)c(=O)n3C)c1`, the inhibition was 10.3%.
